Test in all cases: DAPPL (digital affinity profiling via proximity ligation, sequencing); 10 mM Tris-HCl pH 7.5, 50 mM NaCl, 1 mM DTT, 4% glycerol, room temperature, 30 min; GST-TFs on glutathione beads, 16-mer random dsDNA library, 0.1% formaldehyde crosslink after washing; high values mean tight binding
One test addresses T1, FEV (Homo sapiens, UniProt Q99581 1-238).
T1 sequence: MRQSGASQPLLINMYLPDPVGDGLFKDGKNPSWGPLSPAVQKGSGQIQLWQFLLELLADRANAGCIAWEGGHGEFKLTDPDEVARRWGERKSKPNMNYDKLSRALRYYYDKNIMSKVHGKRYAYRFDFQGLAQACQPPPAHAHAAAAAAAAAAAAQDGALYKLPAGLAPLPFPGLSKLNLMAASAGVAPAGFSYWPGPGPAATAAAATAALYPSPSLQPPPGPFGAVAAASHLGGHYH
To be noted: protein: recombinant; tags: N-terminal GST; dsDNA, one strand shown. The procedure, abridged: (§1)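 Each value of binding signal is a hexamer's read frequency for a factor divided by the same hexamer's frequency in the tag-only sample. Barcoded, bead-captured GST fusions of human transcription factors made in yeast were pooled with that sample and incubated with 200 nmole of a random double-stranded 16-mer DNA library in Tris/NaCl/DTT/glycerol buffer at room temperature for 30 min. Washing, 0.1% formaldehyde crosslinking, proximity ligation, PCR and Illumina NextSeq500 sequencing followed.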

Another test has as its target ETV5 (Homo sapiens, UniProt P41161 1-510). To be noted: protein: recombinant; tags: N-terminal GST; dsDNA, one strand shown. The procedure, abridged: as §1
For a further test, the target named is HSF1 (Homo sapiens, UniProt Q00613 1-529). To be noted: protein: recombinant; tags: N-terminal GST; chain copies: 3; dsDNA, one strand shown. The procedure, abridged: as §1
For a further test, the target named is T2, SPIC (Homo sapiens, UniProt Q8N5J4 1-248).
T2 sequence: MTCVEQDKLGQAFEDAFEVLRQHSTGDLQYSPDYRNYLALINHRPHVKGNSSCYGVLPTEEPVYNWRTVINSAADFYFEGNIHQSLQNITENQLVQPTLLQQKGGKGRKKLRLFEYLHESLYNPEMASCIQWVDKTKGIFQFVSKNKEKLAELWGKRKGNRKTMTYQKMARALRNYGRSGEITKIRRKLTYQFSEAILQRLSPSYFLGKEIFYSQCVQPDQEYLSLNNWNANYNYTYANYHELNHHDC
To be noted: protein: recombinant; tags: N-terminal GST; dsDNA, one strand shown. The procedure, abridged: as §1

The target in the next test is ELF4 (Homo sapiens, UniProt Q99607 1-663). To be noted: protein: recombinant; tags: N-terminal GST; dsDNA, one strand shown. The procedure, abridged: as §1
The target of a further test is T3, ELK4 (Homo sapiens, UniProt P28324-2 1-405).
T3 sequence: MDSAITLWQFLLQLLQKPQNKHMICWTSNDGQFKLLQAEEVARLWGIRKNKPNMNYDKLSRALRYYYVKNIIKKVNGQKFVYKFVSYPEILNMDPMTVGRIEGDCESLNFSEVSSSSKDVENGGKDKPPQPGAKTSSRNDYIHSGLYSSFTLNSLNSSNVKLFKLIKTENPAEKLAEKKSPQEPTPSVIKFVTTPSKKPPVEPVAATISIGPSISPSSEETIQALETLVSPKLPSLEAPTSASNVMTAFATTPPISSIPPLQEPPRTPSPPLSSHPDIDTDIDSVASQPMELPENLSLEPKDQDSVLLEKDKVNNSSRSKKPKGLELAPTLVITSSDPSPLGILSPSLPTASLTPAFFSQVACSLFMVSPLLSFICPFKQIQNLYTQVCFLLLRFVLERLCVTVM
Conditions: protein: recombinant; tags: N-terminal GST; dsDNA, one strand shown. In short, it runs like this:
as §1

The target in the next test is T4, ETV2 (Homo sapiens, UniProt O00321 1-342).
T4 sequence: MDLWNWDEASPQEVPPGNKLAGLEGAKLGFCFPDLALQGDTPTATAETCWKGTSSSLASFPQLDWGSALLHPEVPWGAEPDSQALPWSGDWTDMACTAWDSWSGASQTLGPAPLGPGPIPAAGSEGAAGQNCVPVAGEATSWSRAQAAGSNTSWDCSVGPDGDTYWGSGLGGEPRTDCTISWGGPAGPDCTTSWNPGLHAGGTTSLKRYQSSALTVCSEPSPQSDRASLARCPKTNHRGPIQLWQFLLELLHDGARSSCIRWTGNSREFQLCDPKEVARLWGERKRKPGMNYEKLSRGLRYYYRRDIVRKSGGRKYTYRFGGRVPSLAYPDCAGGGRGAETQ
Conditions: protein: recombinant; tags: N-terminal GST; dsDNA, one strand shown. The procedure, abridged: as §1

The next test deals with T5, ELF3 (Homo sapiens, UniProt P78545 1-371).
T5 sequence: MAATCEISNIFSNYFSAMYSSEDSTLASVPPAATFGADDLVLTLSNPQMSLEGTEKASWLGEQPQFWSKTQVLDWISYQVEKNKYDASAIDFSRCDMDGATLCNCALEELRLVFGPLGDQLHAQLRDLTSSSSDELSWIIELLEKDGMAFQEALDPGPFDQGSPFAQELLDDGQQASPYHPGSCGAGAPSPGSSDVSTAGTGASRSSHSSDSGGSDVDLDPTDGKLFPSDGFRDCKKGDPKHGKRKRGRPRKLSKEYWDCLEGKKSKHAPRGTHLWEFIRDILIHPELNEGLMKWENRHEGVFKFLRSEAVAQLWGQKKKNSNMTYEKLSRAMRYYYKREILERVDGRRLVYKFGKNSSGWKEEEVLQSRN
To be noted: protein: recombinant; tags: N-terminal GST; dsDNA, one strand shown. In short, it runs like this:
as §1

Another test addresses CRX (Homo sapiens, UniProt O43186 1-299). Conditions: protein: recombinant; tags: N-terminal GST; dsDNA, one strand shown. The procedure, abridged:
as §1

The target in a further test is ETV1 (Homo sapiens, UniProt P50549 1-477). Conditions: protein: recombinant; tags: N-terminal GST; dsDNA, one strand shown. In short, it runs like this: as §1
The target in another test is T6, ERF (Homo sapiens, UniProt P50548 1-548).
T6 sequence: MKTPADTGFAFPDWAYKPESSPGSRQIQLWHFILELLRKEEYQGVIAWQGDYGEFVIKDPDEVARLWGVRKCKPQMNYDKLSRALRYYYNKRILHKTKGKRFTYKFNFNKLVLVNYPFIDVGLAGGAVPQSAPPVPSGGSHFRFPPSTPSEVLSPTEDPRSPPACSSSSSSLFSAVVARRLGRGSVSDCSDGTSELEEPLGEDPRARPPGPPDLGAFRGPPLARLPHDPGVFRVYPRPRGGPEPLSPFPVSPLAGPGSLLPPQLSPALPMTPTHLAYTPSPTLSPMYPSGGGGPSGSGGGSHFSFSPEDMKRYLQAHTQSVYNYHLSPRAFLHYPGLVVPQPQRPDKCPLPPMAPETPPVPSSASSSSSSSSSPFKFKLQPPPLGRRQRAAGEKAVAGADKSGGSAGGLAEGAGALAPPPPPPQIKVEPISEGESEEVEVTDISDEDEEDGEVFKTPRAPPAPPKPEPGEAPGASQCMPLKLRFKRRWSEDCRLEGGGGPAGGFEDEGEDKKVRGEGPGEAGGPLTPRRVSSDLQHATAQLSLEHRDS
To be noted: protein: recombinant; tags: N-terminal GST; dsDNA, one strand shown. The procedure, abridged:
as §1

In another test the target is T7, ETV3L (Homo sapiens, UniProt Q6ZN32 1-361).
T7 sequence: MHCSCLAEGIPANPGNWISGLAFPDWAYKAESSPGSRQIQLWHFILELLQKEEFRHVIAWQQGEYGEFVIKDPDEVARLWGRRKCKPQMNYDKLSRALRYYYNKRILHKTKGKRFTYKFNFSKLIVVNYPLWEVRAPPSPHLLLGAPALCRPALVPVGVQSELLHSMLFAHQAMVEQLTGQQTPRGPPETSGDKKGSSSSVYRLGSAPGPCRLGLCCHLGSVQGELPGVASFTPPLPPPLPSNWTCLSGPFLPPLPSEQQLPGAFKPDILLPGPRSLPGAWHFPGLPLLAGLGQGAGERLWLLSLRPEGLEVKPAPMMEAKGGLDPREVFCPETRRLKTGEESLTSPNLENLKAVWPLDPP
To be noted: protein: recombinant; tags: N-terminal GST; dsDNA, one strand shown. The procedure, abridged:
as §1

The next test addresses T8, ETS2 (Homo sapiens, UniProt P15036 1-469).
T8 sequence: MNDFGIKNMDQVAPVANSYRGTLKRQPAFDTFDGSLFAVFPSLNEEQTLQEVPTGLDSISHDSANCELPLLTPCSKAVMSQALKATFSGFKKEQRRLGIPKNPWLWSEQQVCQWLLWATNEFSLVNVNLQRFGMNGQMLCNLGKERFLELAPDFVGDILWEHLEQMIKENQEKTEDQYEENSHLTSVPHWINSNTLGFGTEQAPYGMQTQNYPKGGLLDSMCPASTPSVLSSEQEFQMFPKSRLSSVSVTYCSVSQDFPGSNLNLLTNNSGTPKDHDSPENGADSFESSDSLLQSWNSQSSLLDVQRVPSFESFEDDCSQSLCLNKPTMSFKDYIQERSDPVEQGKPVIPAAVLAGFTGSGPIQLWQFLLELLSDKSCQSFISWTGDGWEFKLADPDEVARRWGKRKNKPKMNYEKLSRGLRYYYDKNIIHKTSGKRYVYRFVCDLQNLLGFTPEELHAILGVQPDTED
To be noted: protein: recombinant; tags: N-terminal GST; dsDNA, one strand shown. In short, it runs like this:
as §1

The target in the next test is T9, SPDEF (Homo sapiens, UniProt O95238 1-335).
T9 sequence: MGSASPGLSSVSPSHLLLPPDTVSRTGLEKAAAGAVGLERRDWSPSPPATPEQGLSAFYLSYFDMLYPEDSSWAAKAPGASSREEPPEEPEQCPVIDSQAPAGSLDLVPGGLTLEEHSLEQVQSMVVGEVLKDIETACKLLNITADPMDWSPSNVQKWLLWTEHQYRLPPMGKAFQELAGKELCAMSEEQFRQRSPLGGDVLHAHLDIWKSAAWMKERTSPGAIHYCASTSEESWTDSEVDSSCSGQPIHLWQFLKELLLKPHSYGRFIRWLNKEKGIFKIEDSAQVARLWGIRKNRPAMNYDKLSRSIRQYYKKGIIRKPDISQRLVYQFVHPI
To be noted: protein: recombinant; tags: N-terminal GST; dsDNA, one strand shown. In short, it runs like this:
as §1

The target in a further test is T10, ETV7 (Homo sapiens, UniProt Q9Y603 1-341).
T10 sequence: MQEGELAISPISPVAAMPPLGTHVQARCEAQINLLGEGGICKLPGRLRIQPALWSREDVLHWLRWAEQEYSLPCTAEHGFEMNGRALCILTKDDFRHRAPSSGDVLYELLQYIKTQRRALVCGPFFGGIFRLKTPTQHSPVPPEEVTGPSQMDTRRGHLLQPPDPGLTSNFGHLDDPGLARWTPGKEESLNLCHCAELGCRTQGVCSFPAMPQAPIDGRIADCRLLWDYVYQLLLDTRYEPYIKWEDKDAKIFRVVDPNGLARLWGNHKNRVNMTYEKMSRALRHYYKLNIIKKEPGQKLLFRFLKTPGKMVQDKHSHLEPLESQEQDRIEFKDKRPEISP
Conditions: protein: recombinant; tags: N-terminal GST; dsDNA, one strand shown. The procedure, abridged:
as §1

Another test deals with T11, ELF5 (Homo sapiens, UniProt Q9UKW6-2 1-255).
T11 sequence: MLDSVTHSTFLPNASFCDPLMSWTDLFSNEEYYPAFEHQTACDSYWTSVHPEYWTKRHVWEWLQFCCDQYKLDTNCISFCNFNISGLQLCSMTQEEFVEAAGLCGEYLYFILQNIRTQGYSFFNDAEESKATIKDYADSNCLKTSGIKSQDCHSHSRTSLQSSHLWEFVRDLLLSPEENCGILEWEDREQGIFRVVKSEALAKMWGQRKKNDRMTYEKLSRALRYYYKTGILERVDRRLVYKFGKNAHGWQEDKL
Conditions: protein: recombinant; tags: N-terminal GST; dsDNA, one strand shown. The procedure, abridged:
as §1

In another test the target is T12, ETV3 (Homo sapiens, UniProt P41162-2 1-143).
T12 sequence: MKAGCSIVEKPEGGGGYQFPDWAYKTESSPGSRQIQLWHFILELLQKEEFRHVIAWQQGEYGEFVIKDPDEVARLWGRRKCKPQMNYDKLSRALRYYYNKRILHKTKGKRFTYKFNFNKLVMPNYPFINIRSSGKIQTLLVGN
To be noted: protein: recombinant; tags: N-terminal GST; dsDNA, one strand shown. The procedure, abridged:
as §1

A further test has as its target ETV6 (Homo sapiens, UniProt P41212 1-452). To be noted: protein: recombinant; tags: N-terminal GST; dsDNA, one strand shown. The procedure, abridged: as §1

ETV5, sequence (P41161 whole entry): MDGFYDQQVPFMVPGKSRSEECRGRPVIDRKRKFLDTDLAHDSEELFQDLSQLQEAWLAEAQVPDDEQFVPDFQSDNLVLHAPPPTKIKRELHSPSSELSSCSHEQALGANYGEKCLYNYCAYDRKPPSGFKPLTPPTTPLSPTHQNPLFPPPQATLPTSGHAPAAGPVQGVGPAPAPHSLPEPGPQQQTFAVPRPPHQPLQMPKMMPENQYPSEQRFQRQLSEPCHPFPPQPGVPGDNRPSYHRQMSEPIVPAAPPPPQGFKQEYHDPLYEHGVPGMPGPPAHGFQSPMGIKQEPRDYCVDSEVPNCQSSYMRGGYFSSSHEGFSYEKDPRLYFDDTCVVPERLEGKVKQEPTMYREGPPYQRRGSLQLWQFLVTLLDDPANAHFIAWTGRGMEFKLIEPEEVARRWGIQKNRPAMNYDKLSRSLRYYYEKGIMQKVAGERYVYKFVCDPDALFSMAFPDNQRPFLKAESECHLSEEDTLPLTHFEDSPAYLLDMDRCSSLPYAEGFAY
CRX, sequence (O43186 whole entry): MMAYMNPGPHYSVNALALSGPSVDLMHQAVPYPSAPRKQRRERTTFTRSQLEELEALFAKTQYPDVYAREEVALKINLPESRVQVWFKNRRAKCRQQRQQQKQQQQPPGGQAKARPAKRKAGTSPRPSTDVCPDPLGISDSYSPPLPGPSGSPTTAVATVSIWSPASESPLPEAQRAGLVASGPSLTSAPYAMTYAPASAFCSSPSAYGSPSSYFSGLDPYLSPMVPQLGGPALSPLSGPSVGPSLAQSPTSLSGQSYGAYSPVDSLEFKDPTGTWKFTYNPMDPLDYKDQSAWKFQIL
ELF4, sequence (Q99607 whole entry): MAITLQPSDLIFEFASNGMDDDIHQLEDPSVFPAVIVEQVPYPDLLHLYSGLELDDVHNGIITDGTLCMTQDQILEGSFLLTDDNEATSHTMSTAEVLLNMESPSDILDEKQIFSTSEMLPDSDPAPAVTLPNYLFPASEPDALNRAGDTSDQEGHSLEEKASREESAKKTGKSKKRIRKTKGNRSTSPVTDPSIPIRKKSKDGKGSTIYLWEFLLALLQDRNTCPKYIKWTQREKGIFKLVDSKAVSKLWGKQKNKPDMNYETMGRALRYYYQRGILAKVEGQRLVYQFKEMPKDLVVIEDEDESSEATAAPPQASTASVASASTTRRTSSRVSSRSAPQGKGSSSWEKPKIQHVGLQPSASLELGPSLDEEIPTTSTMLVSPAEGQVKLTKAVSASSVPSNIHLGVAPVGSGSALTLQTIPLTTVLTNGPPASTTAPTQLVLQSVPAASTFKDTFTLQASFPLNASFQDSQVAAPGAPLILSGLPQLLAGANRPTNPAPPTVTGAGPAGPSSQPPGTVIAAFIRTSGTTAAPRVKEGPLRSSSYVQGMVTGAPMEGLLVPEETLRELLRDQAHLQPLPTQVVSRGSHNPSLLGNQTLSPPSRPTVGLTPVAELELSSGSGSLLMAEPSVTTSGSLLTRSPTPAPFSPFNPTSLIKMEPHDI
ETV1, sequence (P50549 whole entry): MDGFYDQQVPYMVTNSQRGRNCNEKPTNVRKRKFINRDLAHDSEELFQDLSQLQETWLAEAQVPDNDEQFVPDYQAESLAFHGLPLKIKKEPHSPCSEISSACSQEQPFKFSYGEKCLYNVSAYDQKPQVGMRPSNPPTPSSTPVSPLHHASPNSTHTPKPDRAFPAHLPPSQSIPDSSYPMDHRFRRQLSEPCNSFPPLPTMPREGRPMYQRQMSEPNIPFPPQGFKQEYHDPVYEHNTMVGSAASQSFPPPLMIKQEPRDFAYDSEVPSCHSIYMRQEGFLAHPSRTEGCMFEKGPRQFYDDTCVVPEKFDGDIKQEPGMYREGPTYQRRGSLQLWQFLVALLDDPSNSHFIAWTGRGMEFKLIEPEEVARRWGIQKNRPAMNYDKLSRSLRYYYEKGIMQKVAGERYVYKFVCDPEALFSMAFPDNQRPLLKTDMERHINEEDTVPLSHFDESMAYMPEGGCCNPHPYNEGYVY
ETV6, sequence (P41212 whole entry): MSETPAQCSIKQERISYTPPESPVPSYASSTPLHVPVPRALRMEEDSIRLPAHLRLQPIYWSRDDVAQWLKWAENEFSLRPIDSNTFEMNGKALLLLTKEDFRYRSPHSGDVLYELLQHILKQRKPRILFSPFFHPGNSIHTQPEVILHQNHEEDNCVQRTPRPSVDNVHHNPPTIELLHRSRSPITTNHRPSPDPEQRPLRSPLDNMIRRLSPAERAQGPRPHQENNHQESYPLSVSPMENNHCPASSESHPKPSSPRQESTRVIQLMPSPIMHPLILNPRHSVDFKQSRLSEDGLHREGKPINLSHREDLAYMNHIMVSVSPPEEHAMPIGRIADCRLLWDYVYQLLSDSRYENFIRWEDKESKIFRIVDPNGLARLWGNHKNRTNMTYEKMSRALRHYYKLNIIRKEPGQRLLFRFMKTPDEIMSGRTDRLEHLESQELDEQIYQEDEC
HSF1, sequence (Q00613 whole entry): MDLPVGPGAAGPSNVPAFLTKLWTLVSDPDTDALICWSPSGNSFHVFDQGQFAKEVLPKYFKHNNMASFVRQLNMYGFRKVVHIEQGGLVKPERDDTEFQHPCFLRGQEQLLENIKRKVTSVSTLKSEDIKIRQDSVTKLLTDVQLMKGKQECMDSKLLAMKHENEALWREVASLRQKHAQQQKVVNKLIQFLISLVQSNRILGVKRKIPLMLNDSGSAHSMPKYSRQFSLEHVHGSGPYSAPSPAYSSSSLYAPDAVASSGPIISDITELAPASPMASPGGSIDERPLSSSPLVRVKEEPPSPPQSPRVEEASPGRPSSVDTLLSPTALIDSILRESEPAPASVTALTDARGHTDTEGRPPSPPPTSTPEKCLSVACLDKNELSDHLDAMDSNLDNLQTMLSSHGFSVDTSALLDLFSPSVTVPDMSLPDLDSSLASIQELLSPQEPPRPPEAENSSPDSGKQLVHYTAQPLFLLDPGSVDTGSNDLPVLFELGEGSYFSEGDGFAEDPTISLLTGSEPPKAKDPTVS

With TTAGGG, the binding signal with FEV is 1.13 fold enrichment (6-mer frequency, TF over GST control); with ETV5, 1.16 fold enrichment (6-mer frequency, TF over GST control); with HSF1, 1.48 fold enrichment (6-mer frequency, TF over GST control); in the test with SPIC, 1.04 fold enrichment (6-mer frequency, TF over GST control); in the test with ELF4, 1.16 fold enrichment (6-mer frequency, TF over GST control); with ELK4, 1.02 fold enrichment (6-mer frequency, TF over GST control). Further, the binding signal in the test with ETV2 is 1.15 fold enrichment (6-mer frequency, TF over GST control); with ELF3, 1.2 fold enrichment (6-mer frequency, TF over GST control); with CRX, 2.19 fold enrichment (6-mer frequency, TF over GST control); in the test with ETV1, 1.03 fold enrichment (6-mer frequency, TF over GST control); in the test with ERF, 1.21 fold enrichment (6-mer frequency, TF over GST control); in the test with ETV3L, 1.14 fold enrichment (6-mer frequency, TF over GST control). The binding signal in the test with ETS2 is 1.08 fold enrichment (6-mer frequency, TF over GST control); with SPDEF, 1.18 fold enrichment (6-mer frequency, TF over GST control); with ETV7, 1.06 fold enrichment (6-mer frequency, TF over GST control); with ELF5, 1.11 fold enrichment (6-mer frequency, TF over GST control); with ETV3, 1.11 fold enrichment (6-mer frequency, TF over GST control); with ETV6 it was 1.08 fold enrichment (6-mer frequency, TF over GST control).

Source of the values: paper PMC7862700, “An all-to-all approach to the identification of sequence-specific readers for epigenetic DNA modifications on cytosine”.
